# According to PubChem BioAssay (EPA / NIEHS):
# Activity calls are given as the source filed them. Rule for the calls: active = hit-call score of the fitted dose curve at least 0.9, where 1 is the maximum; inactive = score below 0.9.
# What was measured:
# Details in all cases: mRNA level, 48 h; actives raise or lower the signal
# [1] = read-out: Lipase C (LIPC), LIPC (gene 3990); experiment: LTEA_HepaRG_LIPC: Life Technologies and Expression Analysis (LTEA) Assay for Lipase C (LIPC) using HepaRG (AID 2283514)
# How it was run: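 HepaRG, 48 h exposure, 8-pt half-log series from 100 uM in 0.5% DMSO, duplicates. Readout: LIPC mRNA by Fluidigm qRT-PCR, housekeeping-normalized (ACTB/GAPDH/POLR2A). Gain or loss fitted bidirectionally against DMSO baseline.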
# [2] = read-out: Lipoprotein lipase (LPL), LPL (gene 4023); experiment: LTEA_HepaRG_LPL: Life Technologies and Expression Analysis (LTEA) Assay for Lipoprotein lipase (LPL) using HepaRG (AID 2283515)
# How it was run: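 HepaRG, 48 h exposure, 8-pt half-log dilutions from 100 uM, 0.5% DMSO vehicle, duplicates; qRT-PCR (Fluidigm array) of LPL mRNA vs housekeeping genes; bidirectional curve fit relative to DMSO baseline.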
# [3] = read-out: MicroRNA 122 (MIR122), gene 406906; experiment: LTEA_HepaRG_MIR122: Life Technologies and Expression Analysis (LTEA) Assay for MicroRNA 122 (MIR122) using HepaRG (AID 2283516); note: the transcript read is the microRNA miR-122
# How it was run: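 qRT-PCR read-out (TaqMan, Fluidigm array), normalized to three housekeeping genes; HepaRG cells dosed 48 h at 8 concentrations up to 100 uM in 0.5% DMSO, duplicate; gain or loss fitted against DMSO baseline.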
# [4] = read-out: matrix metalloproteinase-10 (MMP10), MMP10 (gene 4319); experiment: LTEA_HepaRG_MMP10: Life Technologies and Expression Analysis (LTEA) Assay for matrix metalloproteinase-10 (MMP10) using HepaRG (AID 2283517)
# How it was run: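 Transcript levels come from Fluidigm qRT-PCR normalized to three housekeeping genes, with curves fitted bidirectionally against 0.5% DMSO. Human HepaRG cells were dosed for 48 hours at concentrations up to 100 uM.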
# [5] = read-out: MYC, MYC (gene 4609); experiment: LTEA_HepaRG_MYC: Life Technologies and Expression Analysis (LTEA) Assay for MYC using HepaRG (AID 2283518)
# How it was run: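 Differentiated HepaRG cells exposed 48 h in serum-free induction medium to 8 concentrations (top 100 uM, half-log steps; 0.5% DMSO), duplicate. MYC mRNA measured by Fluidigm qRT-PCR, normalized to ACTB, GAPDH, POLR2A; bidirectional fit versus DMSO.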
# [6] = read-out: matrix metalloproteinase-3 (MMP3), MMP3 (gene 4314); experiment: LTEA_HepaRG_MMP3: Life Technologies and Expression Analysis (LTEA) Assay for matrix metalloproteinase-3 (MMP3) using HepaRG (AID 2283519)
# How it was run: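 qRT-PCR read-out of MMP3 mRNA (normalised to three housekeeping genes) in HepaRG liver cells after 48 h chemical exposure; 8-point half-log series, top 100 uM, 0.5% DMSO vehicle. Bidirectional curve fitting against DMSO baseline.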
# [7] = read-out: Phosphatase and tensin (PTEN), PTEN (gene 5728); experiment: LTEA_HepaRG_PTEN: Life Technologies and Expression Analysis (LTEA) Assay for Phosphatase and tensin (PTEN) using HepaRG (AID 2283523)
# How it was run: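 HepaRG, 48 h exposure, 8-pt half-log series from 100 uM top, 0.5% DMSO vehicle, duplicates. Readout: Fluidigm qRT-PCR of PTEN transcript; housekeeping normalization (ACTB, GAPDH, POLR2A). Gain or loss fitted relative to DMSO baseline.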
# [8] = read-out: solute carrier (SLC22A1), SLC22A1 (gene 6580); experiment: LTEA_HepaRG_SLC22A1: Life Technologies and Expression Analysis (LTEA) Assay for solute carrier (SLC22A1) using HepaRG (AID 2283524)
# How it was run: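 qRT-PCR readout (TaqMan, Fluidigm arrays) of SLC22A1 transcript, normalized to three housekeeping genes; bidirectional curve fit relative to 0.5% DMSO vehicle. Differentiated human HepaRG cells, 48 h chemical exposure, top concentration 100 uM, half-log steps, eight points.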
# [9] = read-out: Pyruvate Dehydrogenase Kinase 4 (PDK4), PDK4 (gene 5166); experiment: LTEA_HepaRG_PDK4: Life Technologies and Expression Analysis (LTEA) Assay for Pyruvate Dehydrogenase Kinase 4 (PDK4) using HepaRG (AID 2283525)
# How it was run: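 HepaRG (human liver line), 48 h chemical exposure, 8-pt half-log CRC top 100 uM, 0.5% DMSO vehicle, duplicates. Readout: TaqMan qRT-PCR of PDK4 mRNA, housekeeping-normalized; gain/loss fit relative to DMSO baseline.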
# [10] = read-out: NAD(P)H dehydrogenase [quinone] 1 (NQO1), NQO1 (gene 1728); experiment: LTEA_HepaRG_NQO1: Life Technologies and Expression Analysis (LTEA) Assay for NAD(P)H dehydrogenase [quinone] 1 (NQO1) using HepaRG (AID 2283526)
# How it was run: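 qRT-PCR read-out (Fluidigm TaqMan), normalized to three housekeeping genes, after 48 h chemical exposure of HepaRG cells. Concentrations: eight points, top 100 uM, half-log steps, 0.5% DMSO vehicle. Gain or loss of signal fitted relative to DMSO.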
# [11] = read-out: succinate dehydrogenase complex iron sulfur subunit B (SDHB), SDHB (gene 6390); experiment: LTEA_HepaRG_SDHB: Life Technologies and Expression Analysis (LTEA) Assay for succinate dehydrogenase complex iron sulfur subunit B (SDHB) using HepaRG (AID 2283528)
# How it was run: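 HepaRG, 48 h exposure, 8-pt half-log series from 100 uM in 0.5% DMSO, duplicates. Readout: SDHB mRNA by Fluidigm qRT-PCR vs housekeeping genes; bidirectional fit relative to DMSO.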
# [12] = read-out: Signal transducer and activator of transcription 3 (Homo sapiens) (UniProt P40763); experiment: LTEA_HepaRG_STAT3: Life Technologies and Expression Analysis (LTEA) Assay for Signal transducer and activator of transcription (STAT3) using HepaRG (AID 2283529)
# How it was run: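 HepaRG, 48 h exposure, 8-pt half-log series (top 100 uM), 0.5% DMSO vehicle, duplicates. Readout: STAT3 transcript by Fluidigm qRT-PCR, housekeeping-normalized; bidirectional fit vs DMSO baseline.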
# [13] = read-out: solute carrier (SLCO1B1), SLCO1B1 (gene 10599); experiment: LTEA_HepaRG_SLCO1B1: Life Technologies and Expression Analysis (LTEA) Assay for solute carrier (SLCO1B1) using HepaRG (AID 2283530)
# How it was run: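 Differentiated human HepaRG cells were exposed for 48 h in serum-free induction medium to eight half-log concentrations, top 100 uM, in 0.5% DMSO. SLCO1B1 mRNA was measured by qRT-PCR, normalized to ACTB, GAPDH and POLR2A, and fitted bidirectionally against DMSO.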
# [14] = read-out: sulfotransferase 2A1 (SULT2A1), SULT2A1 (gene 6822); experiment: LTEA_HepaRG_SULT2A1: Life Technologies and Expression Analysis (LTEA) Assay for sulfotransferase 2A1 (SULT2A1) using HepaRG (AID 2283531)
# How it was run: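 HepaRG human liver cells, 48 h exposure in serum-free induction medium to 8 half-log concentrations topping at 100 µM (0.5% DMSO), duplicate wells. SULT2A1 mRNA measured by TaqMan qRT-PCR, normalized to ACTB/GAPDH/POLR2A; bidirectional fit against DMSO.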
# [15] = read-out: Transforming Growth Factor (TGFA), TGFA (gene 7039); experiment: LTEA_HepaRG_TGFA: Life Technologies and Expression Analysis (LTEA) Assay for Transforming Growth Factor (TGFA) using HepaRG (AID 2283532)
# How it was run: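 qRT-PCR read-out of TGFA transcript, normalized to three housekeeping genes, fitted bidirectionally against 0.5% DMSO baseline. Human HepaRG cultures received chemicals for 48 h at eight half-log concentrations, top 100 uM.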
# [16] = read-out: Transforming Growth Factor (TGFB1), TGFB1 (gene 7040); experiment: LTEA_HepaRG_TGFB1: Life Technologies and Expression Analysis (LTEA) Assay for Transforming Growth Factor (TGFB1) Transporter using HepaRG (AID 2283533)
# How it was run: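 Differentiated HepaRG cells exposed 48 hr in serum-free induction medium to eight half-log concentrations up to 100 uM (0.5% DMSO), duplicate; TGFB1 mRNA by TaqMan qRT-PCR normalised to ACTB, GAPDH, POLR2A; bidirectional fit against DMSO.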
# [17] = read-out: Nuclear factor NF-kappa-B p105 subunit (Homo sapiens) (UniProt P19838); experiment: LTEA_HepaRG_NFKB1: Life Technologies and Expression Analysis (LTEA) Assay for Nuclear Factor Kappa B Subunit 1 (NFKB1) using HepaRG (AID 2283521);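 note: TaqMan qRT-PCR transcript normalised to ACTB GAPDH and POLR2A housekeeping genes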
# How it was run: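 Differentiated human HepaRG cells were exposed for 48 h in serum-free induction medium to eight concentrations (top 100 uM, half-log steps, 0.5% DMSO), in duplicate. NFKB1 mRNA was measured by TaqMan qRT-PCR, normalized to ACTB/GAPDH/POLR2A, and fitted bidirectionally against DMSO.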
# [18] = read-out: Protein phosphatase 2A (PPP2R4), PTPA (gene 5524); experiment: LTEA_HepaRG_PPP2R4: Life Technologies and Expression Analysis (LTEA) Assay for Protein phosphatase 2A (PPP2R4) using HepaRG (AID 2283522)
# How it was run: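 HepaRG, 48 h exposure, 8-pt half-log series from 100 uM, 0.5% DMSO vehicle, duplicates. Readout: PPP2R4 mRNA, Fluidigm qRT-PCR, housekeeping-normalized. Bidirectional curve fit vs DMSO baseline.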
# [19] = read-out: Nuclear factor erythroid 2-related factor 2 (Homo sapiens) (UniProt Q16236); experiment: LTEA_HepaRG_NFE2L2: Life Technologies and Expression Analysis (LTEA) Assay for Nuclear factor erythroid 2-related factor 2 (NFE2L2) Transcription Factor using HepaRG (AID 2283527);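 note: TaqMan qRT-PCR transcript level normalised to ACTB GAPDH and POLR2A housekeeping genes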
# How it was run: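 HepaRG, 48 h dosing, 8-pt half-log series from 100 uM in 0.5% DMSO, duplicates. Read-out: NFE2L2 mRNA by qRT-PCR (ACTB/GAPDH/POLR2A normalization). Bidirectional curve fit vs DMSO baseline.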
# Sequence of Nuclear factor NF-kappa-B p105 subunit (Homo sapiens) (P19838 whole entry, looked up): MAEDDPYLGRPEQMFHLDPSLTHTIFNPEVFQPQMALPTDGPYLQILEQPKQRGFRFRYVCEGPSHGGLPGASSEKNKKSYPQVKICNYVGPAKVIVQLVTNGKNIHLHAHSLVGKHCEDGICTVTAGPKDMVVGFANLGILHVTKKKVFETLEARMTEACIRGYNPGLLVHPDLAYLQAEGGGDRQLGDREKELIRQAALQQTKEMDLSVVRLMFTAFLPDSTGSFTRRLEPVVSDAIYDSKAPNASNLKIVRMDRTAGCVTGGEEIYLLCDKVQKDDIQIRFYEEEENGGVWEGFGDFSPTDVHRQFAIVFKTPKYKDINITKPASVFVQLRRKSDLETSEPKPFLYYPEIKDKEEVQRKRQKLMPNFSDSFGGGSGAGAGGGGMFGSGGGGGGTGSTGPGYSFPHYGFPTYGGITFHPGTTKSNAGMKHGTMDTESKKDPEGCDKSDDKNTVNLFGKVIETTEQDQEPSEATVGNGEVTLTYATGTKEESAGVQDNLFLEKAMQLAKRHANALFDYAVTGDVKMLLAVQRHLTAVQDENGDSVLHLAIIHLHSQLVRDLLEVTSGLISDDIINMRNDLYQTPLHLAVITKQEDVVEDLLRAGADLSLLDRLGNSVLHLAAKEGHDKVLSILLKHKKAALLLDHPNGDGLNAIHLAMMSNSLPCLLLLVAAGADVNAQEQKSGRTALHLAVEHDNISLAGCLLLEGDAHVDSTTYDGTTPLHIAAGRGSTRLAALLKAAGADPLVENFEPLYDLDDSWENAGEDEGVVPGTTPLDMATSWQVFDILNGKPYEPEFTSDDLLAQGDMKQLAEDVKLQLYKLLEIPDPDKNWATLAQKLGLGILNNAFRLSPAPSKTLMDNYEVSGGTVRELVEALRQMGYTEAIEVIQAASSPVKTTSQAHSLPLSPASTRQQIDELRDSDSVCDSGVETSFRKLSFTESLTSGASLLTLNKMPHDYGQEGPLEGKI
# Sequence of Signal transducer and activator of transcription 3 (Homo sapiens) (P40763 whole entry, looked up): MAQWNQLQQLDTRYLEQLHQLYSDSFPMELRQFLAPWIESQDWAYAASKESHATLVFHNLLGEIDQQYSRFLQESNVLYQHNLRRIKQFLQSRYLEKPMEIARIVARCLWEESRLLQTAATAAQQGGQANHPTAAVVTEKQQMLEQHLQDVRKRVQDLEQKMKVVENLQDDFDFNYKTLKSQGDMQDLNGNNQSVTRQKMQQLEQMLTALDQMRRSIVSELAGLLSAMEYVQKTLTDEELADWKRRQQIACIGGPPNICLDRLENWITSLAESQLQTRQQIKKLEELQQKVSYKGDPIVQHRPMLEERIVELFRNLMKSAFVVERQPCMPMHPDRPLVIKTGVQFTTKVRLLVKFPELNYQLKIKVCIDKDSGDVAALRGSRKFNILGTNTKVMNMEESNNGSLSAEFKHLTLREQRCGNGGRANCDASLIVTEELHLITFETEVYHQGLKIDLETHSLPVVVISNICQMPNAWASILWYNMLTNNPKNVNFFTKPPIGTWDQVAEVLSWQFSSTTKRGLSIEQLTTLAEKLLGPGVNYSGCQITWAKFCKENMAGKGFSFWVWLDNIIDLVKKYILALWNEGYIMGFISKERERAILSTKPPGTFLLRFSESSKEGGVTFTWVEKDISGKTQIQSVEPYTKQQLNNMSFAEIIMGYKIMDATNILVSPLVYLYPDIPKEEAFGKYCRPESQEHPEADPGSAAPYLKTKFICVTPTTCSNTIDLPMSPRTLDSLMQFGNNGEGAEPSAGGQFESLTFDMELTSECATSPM
# Sequence of Nuclear factor erythroid 2-related factor 2 (Homo sapiens) (Q16236 whole entry, looked up): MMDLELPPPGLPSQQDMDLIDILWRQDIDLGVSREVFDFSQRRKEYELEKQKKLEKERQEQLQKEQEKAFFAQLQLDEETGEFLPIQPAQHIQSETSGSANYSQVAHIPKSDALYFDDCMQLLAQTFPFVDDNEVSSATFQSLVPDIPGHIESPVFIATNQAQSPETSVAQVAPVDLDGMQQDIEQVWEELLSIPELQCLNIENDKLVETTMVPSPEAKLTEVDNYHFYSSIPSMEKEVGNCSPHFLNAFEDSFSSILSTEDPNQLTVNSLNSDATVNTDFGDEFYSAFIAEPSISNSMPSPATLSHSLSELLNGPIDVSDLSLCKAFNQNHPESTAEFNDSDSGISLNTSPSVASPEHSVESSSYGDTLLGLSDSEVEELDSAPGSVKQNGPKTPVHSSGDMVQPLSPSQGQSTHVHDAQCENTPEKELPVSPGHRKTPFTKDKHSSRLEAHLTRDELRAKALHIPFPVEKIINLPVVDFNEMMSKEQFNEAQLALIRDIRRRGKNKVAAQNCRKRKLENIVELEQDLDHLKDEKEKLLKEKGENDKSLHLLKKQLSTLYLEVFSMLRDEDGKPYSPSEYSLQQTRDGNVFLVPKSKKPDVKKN
compound,measurement,setting,value
CN(C)C(=O)Nc1ccc(Cl)c(Cl)c1,outcome,[1],inactive
same,outcome,[2],inactive
same,outcome,[3],inactive
same,outcome,[4],inactive
same,AC50,[5],68.8 µM (active)
same,outcome,[6],inactive
same,outcome,[7],inactive
same,AC50,[8],51.5 µM (active)
same,outcome,[9],inactive
same,outcome,[10],inactive
same,outcome,[11],inactive
same,outcome,[12],inactive
same,outcome,[13],inactive
same,outcome,[14],inactive
same,outcome,[15],inactive
same,outcome,[16],inactive
CC(=O)[C@H]1CC[C@H]2[C@@H]3CCC4=CC(=O)CC[C@]4(C)[C@H]3CC[C@]12C,AC50,[1],34.6 µM (active)
same,outcome,[2],inactive
same,AC50,[3],32.3 µM (active)
same,AC50,[4],61.9 µM (active)
same,AC50,[5],34.3 µM (active)
same,AC50,[6],66 µM (active)
same,AC50,[7],87.5 µM (active)
same,AC50,[8],38.2 µM (active)
same,AC50,[9],22.9 µM (active)
same,AC50,[10],62.1 µM (active)
same,AC50,[11],88.6 µM (active)
same,AC50,[12],63.1 µM (active)
same,AC50,[13],75.2 µM (active)
same,AC50,[14],38.5 µM (active)
same,AC50,[15],33.1 µM (active)
same,AC50,[16],91.8 µM (active)
CCN(CC)C(=O)c1cccc(C)c1,outcome,[1],inactive
same,outcome,[2],inactive
same,outcome,[3],inactive
same,outcome,[4],inactive
same,outcome,[5],inactive
same,outcome,[6],inactive
same,outcome,[7],inactive
same,outcome,[8],inactive
same,outcome,[9],inactive
same,outcome,[10],inactive
same,outcome,[11],inactive
same,AC50,[12],4.39 µM (active)
same,outcome,[13],inactive
same,outcome,[14],inactive
same,outcome,[15],inactive
same,outcome,[16],inactive
CCSC(=O)N(CC(C)C)CC(C)C,outcome,[1],inactive
same,outcome,[2],inactive
same,outcome,[3],inactive
same,outcome,[4],inactive
same,outcome,[5],inactive
same,outcome,[6],inactive
same,outcome,[17],inactive
same,outcome,[7],inactive
same,outcome,[8],inactive
same,outcome,[9],inactive
same,outcome,[10],inactive
same,outcome,[11],inactive
same,outcome,[12],inactive
same,outcome,[13],inactive
same,outcome,[14],inactive
same,outcome,[15],inactive
same,outcome,[16],inactive
Cc1nn(C)c(Oc2ccccc2)c1C=NOCc1ccc(C(=O)OC(C)(C)C)cc1,AC50,[1],24.2 µM (active)
same,AC50,[2],11.2 µM (active)
same,AC50,[3],30.3 µM (active)
same,AC50,[4],50 µM (active)
same,AC50,[5],8.62 µM (active)
same,AC50,[6],34.4 µM (active)
same,AC50,[18],5.33 µM (active)
same,outcome,[7],inactive
same,AC50,[8],12.3 µM (active)
same,outcome,[9],inactive
same,outcome,[10],inactive
same,outcome,[11],inactive
same,outcome,[12],inactive
same,AC50,[13],23.2 µM (active)
same,AC50,[14],42.4 µM (active)
same,AC50,[15],12.2 µM (active)
same,AC50,[16],63.2 µM (active)
COC(=O)c1ccccc1C(=O)O,outcome,[1],inactive
same,outcome,[2],inactive
same,outcome,[3],inactive
same,outcome,[4],inactive
same,outcome,[5],inactive
same,outcome,[6],inactive
same,outcome,[17],inactive
same,outcome,[7],inactive
same,outcome,[8],inactive
same,outcome,[9],inactive
same,outcome,[10],inactive
same,outcome,[11],inactive
same,outcome,[12],inactive
same,outcome,[13],inactive
same,outcome,[14],inactive
same,outcome,[15],inactive
same,outcome,[16],inactive
CCCN(CCC)c1c([N+](=O)[O-])cc(C(F)(F)F)c(N)c1[N+](=O)[O-],AC50,[1],50 µM (active)
same,outcome,[2],inactive
same,outcome,[4],inactive
same,AC50,[5],50 µM (active)
same,outcome,[6],inactive
same,outcome,[17],inactive
same,outcome,[18],inactive
same,outcome,[7],inactive
same,AC50,[8],27.2 µM (active)
same,outcome,[9],inactive
same,outcome,[10],inactive
same,outcome,[19],inactive
same,outcome,[11],inactive
same,outcome,[12],inactive
same,outcome,[13],inactive
same,outcome,[14],inactive
same,outcome,[15],inactive
same,AC50,[16],50 µM (active)
